Some test systems named below: HCT-15 colon; HT29 colon; SNB-19 CNS; U251 CNS; PC-3 prostate; SK-MEL-5 melanoma; UACC-62 melanoma; LOX IMVI melanoma; SK-MEL-28 melanoma; SNB-75 CNS.
Holding throughout (assay): NCI-60 one-dose screen, 48 h (100 = growth as untreated, 0 = no growth, -100 = all killed)
Conditions in all cases: 10 µM unless noted

This is part of a sample that, as a whole, favours compounds with a hit. Of some 83,000 tested, about 20% had one in any assay.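 Compound tested at a single concentration for 48 hours in 96-well plates; a percent growth value below 10 was scored as active.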 A number with no mark means an inactive call. Active and inactive are the calls of the source.

Take `CCCCN=C(N)c1ccc(OCCSCCOc2ccc(C(N)=NCCCC)cc2)cc1`: the growth in the assay with HCT-15 colon is 90.5%; with HT29 colon, 44%; with SNB-19 CNS it was 36.7%; in the assay on U251 CNS, 34.5%; in the assay with PC-3 prostate it was 44.4%; in the assay on SK-MEL-5 melanoma, 22.6%. The growth with UACC-62 melanoma is 58.3%; with LOX IMVI melanoma, 58.1%; in the assay on SK-MEL-28 melanoma, 69.6%.

`N#Cc1c(-c2ccccc2)cc(-c2ccccc2)n(CCCC(=O)O)c1=O`: the growth in the assay with HCT-15 colon was 92.9%; with HT29 colon it was 103%; in the assay with SNB-19 CNS, 98.7%; in the assay on U251 CNS it was 93.3%; in the assay on PC-3 prostate, 109%; in the assay with SK-MEL-5 melanoma it was 93.5%. In addition, the growth with UACC-62 melanoma is 91%; with LOX IMVI melanoma, 95.4%; with SK-MEL-28 melanoma, 108%.

On to `CC(C)=CCNc1ncnc2c1ncn2C1OC(COP(=O)(O)O)C(O)C1O` (stereo not given), for which the growth in the assay with HCT-15 colon was 31.6%; in the assay with HT29 colon, 31.6%; with SNB-75 CNS, 65.2%; with PC-3 prostate it was 12%; in the assay on SK-MEL-5 melanoma it was 81.1%; in the assay with UACC-62 melanoma, 69.6%. For the same compound, the results for the growth in the assay with LOX IMVI melanoma and in the assay with SK-MEL-28 melanoma were -61.3% (active) and 85.7%, respectively.

Take `CCOC(=O)CCC(=O)O[C@H]1[C@H](O[C@@H]2[C@@H](C)[C@H](O[C@H]3C[C@@](C)(OC)[C@@H](O)[C@H](C)O3)[C@@H](C)C(=O)O[C@H](CC)[C@@](C)(O)[C@H](O)[C@@H](C)C(=O)[C@H](C)C[C@@]2(C)O)O[C@H](C)C[C@@H]1N(C)C`: the growth in the assay with HCT-15 colon is 98.1%; in the assay with HT29 colon it was 102%; with SNB-75 CNS, 91.5%; with U251 CNS it was 101%; in the assay with PC-3 prostate it was 92.6%; in the assay with SK-MEL-5 melanoma, 104%. The growth is 102% in the assay with UACC-62 melanoma, 102% in the assay on LOX IMVI melanoma and 117% in the assay on SK-MEL-28 melanoma.

The record behind these values is PubChem BioAssay (NCI).
